Experimental findings from PubChem BioAssay (NCI) are described below.

Among the test systems are T-47D breast; BT-549 breast; MDA-MB-435 melanoma; SW-620 colon; MCF7 breast; HCT-116 colon; HCC-2998 colon; KM12 colon.
Test in all cases: NCI-60 one-dose screen, 48 h (100 = growth as untreated, 0 = no growth, -100 = all killed)
Common to all, as to settings: 10 µM unless noted

Molecules are shown by their SMILES. The panel holds about 83,000 compounds, 20% with a hit somewhere; the sample as a whole holds those more often.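 In brief: 96-well plates, 48 h treatment, single concentration, percent growth endpoint.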 A number with no mark means an inactive call. Calls of active or inactive are those of the source. How the source made its calls: active means growth percent below 10; inactive means the rest.

Regarding `O=[N+]([O-])c1cnc(Sc2ccncn2)s1`, the growth in the assay with T-47D breast is -13.9% (active); in the assay with BT-549 breast it was 103%; with MDA-MB-435 melanoma, 27.2%; in the assay with SW-620 colon, -80.9% (active); in the assay on MCF7 breast it was 31.5%; in the assay with HCT-116 colon it was -48.5% (active). In addition, the growth in the assay with HCC-2998 colon is 6.85% (active); with KM12 colon, 75.9%.
On to `COc1ccc(C2C=C(c3ccc(Cl)cc3)N=C3SC=C(C)N32)c(Br)c1` (centres undefined), for which the growth with T-47D breast was 39.3%; in the assay on BT-549 breast, 19.7%; in the assay on MDA-MB-435 melanoma, 9.2% (active); in the assay on SW-620 colon it was 24.2%; in the assay on MCF7 breast, 10.2%; in the assay on HCT-116 colon, 16%.
Take `COc1ccc(-c2[nH]nc(N)c2-c2cc(OC)c3c(c2)OCO3)cc1`: the growth with T-47D breast was 62%; in the assay with BT-549 breast, 59.2%; in the assay with MDA-MB-435 melanoma, -12.8% (active); with SW-620 colon, 20.5%; with MCF7 breast, 32.3%; with HCT-116 colon, 30.9%. In addition, the growth with HCC-2998 colon is 44.3%; with KM12 colon, 27.8%.
Take `CC(O)CN1CCCCC1` (centres undefined): the growth was 137% with T-47D breast; 101% in the assay with BT-549 breast; 105% in the assay on MDA-MB-435 melanoma; 102% with SW-620 colon; 103% in the assay on MCF7 breast; 110% in the assay on HCT-116 colon. Further, the growth was 115% in the assay with HCC-2998 colon and 106% in the assay on KM12 colon.
As to `CCN(CC)c1ccc(C(=N)c2ccc(N(CC)CC)cc2)cc1`, the growth in the assay on T-47D breast is -27.9% (active); in the assay with BT-549 breast, 8.11% (active); in the assay with MDA-MB-435 melanoma it was -35.2% (active); with SW-620 colon, -21% (active); in the assay with MCF7 breast, -18.9% (active); in the assay with HCT-116 colon, -60.1% (active). For the same molecule, the growth in the assay on HCC-2998 colon was -74.5% (active); in the assay with KM12 colon it was -38.2% (active).
`O=C1c2c(Cl)c(Cl)c(Cl)c(Cl)c2C(=O)C2(Cl)CC=CCC12Cl` (centres undefined): the growth was -38.3% (active) with T-47D breast; 43.6% with BT-549 breast; 21.5% with MDA-MB-435 melanoma; -68.7% (active) in the assay with SW-620 colon; -57.5% (active) in the assay with MCF7 breast; -90.2% (active) with HCT-116 colon. Further, the growth was -43% (active) with HCC-2998 colon and -6.67% (active) in the assay with KM12 colon.
Take `Cc1ccc(C(=O)C2=Cc3cc4ccccc4n3Cc3cnnn32)cc1`: the growth in the assay on T-47D breast was 77.8%; with BT-549 breast it was 89.4%; in the assay on MDA-MB-435 melanoma, 71.7%; in the assay with SW-620 colon it was 105%; with MCF7 breast, 90.9%; with HCT-116 colon, 94.1%. For the same molecule, the growth in the assay on HCC-2998 colon is 98.7%; with KM12 colon it was 83.4%.
On to `CCOC(=O)c1cn2c3c(cc(C)cc3c1=O)C(=O)/C(=C/c1ccccc1)C2`, for which the growth in the assay on T-47D breast is 81.7%; with BT-549 breast, 84.3%; in the assay on MDA-MB-435 melanoma, 107%; in the assay on SW-620 colon, 101%; with MCF7 breast, 86.7%; in the assay on HCT-116 colon it was 86.4%. Besides, the figures for the growth with HCC-2998 colon and in the assay with KM12 colon were 98.9% and 102%, respectively.
On to `CC1CCC(C)N(C)C1` (centres undefined), for which the growth in the assay on T-47D breast is 96.9%; with BT-549 breast, 87.6%; with MDA-MB-435 melanoma it was 111%; in the assay with SW-620 colon, 113%; in the assay on MCF7 breast it was 96.5%; in the assay on HCT-116 colon, 97.9%. For the same molecule, the figures for the growth in the assay with HCC-2998 colon and in the assay with KM12 colon were 85.2% and 110%, respectively.
With `NC(N)=N/N=C/c1ccc(-c2ccc(-c3cc(Cl)cc(Cl)c3)s2)cc1`, the growth in the assay on T-47D breast was 28.8%; with BT-549 breast, 95.7%; in the assay with MDA-MB-435 melanoma, 1.1% (active); with SW-620 colon, -66.3% (active); in the assay with MCF7 breast, -39.9% (active); with HCT-116 colon it was -75.9% (active). In addition, the growth is -17.3% (active) with HCC-2998 colon and -62.4% (active) in the assay with KM12 colon.
Regarding `CCN(CC)c1ccc(/C=C2\Oc3ccc(O)c(I)c3C2=O)cc1`, the growth in the assay with T-47D breast is 55.1%; in the assay on BT-549 breast, 54.4%; in the assay on MDA-MB-435 melanoma, 16.7%; in the assay with SW-620 colon, 43.2%; with MCF7 breast, 26.9%; with HCT-116 colon, 33.9%. The growth is 97.2% in the assay on HCC-2998 colon and 43.3% with KM12 colon.
In the case of `Cc1ccc(S(=O)(=O)NCCNc2nccc(-c3c(-c4cccc(N)c4)nc4sccn34)n2)cc1`, the growth in the assay on T-47D breast was 51.7%; with BT-549 breast, 87.5%; in the assay with MDA-MB-435 melanoma, 93.5%; with SW-620 colon, 123%; in the assay on MCF7 breast it was 83.4%; in the assay on HCT-116 colon, 99.2%. Further, the growth is 132% in the assay on HCC-2998 colon and 92.2% in the assay on KM12 colon.
On to `COc1ccc2c(c1)C(c1cc(OC)c3c(c1)OCO3)C1=C(COC1=O)N2` (centres undefined), for which the growth with T-47D breast is 52.4%; with BT-549 breast, 23.4%; in the assay with MDA-MB-435 melanoma it was -13.5% (active); in the assay with SW-620 colon, 23.3%; in the assay on MCF7 breast, 16.2%; in the assay on HCT-116 colon it was 12.7%. Also, the growth with HCC-2998 colon was 10.6%; in the assay with KM12 colon, 9.2% (active).
As for `CCN(CC)CCOc1ccc(/C(=C(/C)c2ccccc2)c2ccc(OC(C)=O)cc2)cc1`, the growth in the assay with T-47D breast is 60.2%; in the assay on BT-549 breast, 69.1%; in the assay on MDA-MB-435 melanoma, 94.8%; in the assay with SW-620 colon, 95.5%; in the assay on MCF7 breast, 41.7%; with HCT-116 colon, 79%. For the same molecule, the growth with HCC-2998 colon was 103%; in the assay on KM12 colon, 102%.
As to `COc1ccc(-n2c(=O)sc3c(Cl)nc(C)nc32)c(OC)c1`, the growth in the assay on T-47D breast is 84.7%; with BT-549 breast, 91.6%; with MDA-MB-435 melanoma it was 69.5%; in the assay with SW-620 colon it was 74.8%; in the assay on MCF7 breast it was 97.6%; with HCT-116 colon, 64.7%. Moreover, the growth was 87.3% in the assay on HCC-2998 colon and 90% in the assay with KM12 colon.
On to `Fc1ccc(Nc2ncnc3ccc(-c4cnc5[nH]ccc5c4)cc23)cc1Cl`, for which the growth in the assay on T-47D breast is -35.3% (active); in the assay on BT-549 breast, 20.3%; in the assay with MDA-MB-435 melanoma it was 51.8%; with SW-620 colon it was 4.35% (active); with MCF7 breast, 9.34% (active); in the assay on HCT-116 colon, -36.3% (active). Besides, the growth is 34% with HCC-2998 colon and 23.3% in the assay with KM12 colon.
In the case of `CNc1ccc(Br)c2c1C(=O)c1ccccc1C2=O`, the growth is 97.1% with T-47D breast; 104% in the assay on BT-549 breast; 108% with MDA-MB-435 melanoma; 107% in the assay on SW-620 colon; 72.4% in the assay on MCF7 breast; 96.6% in the assay with HCT-116 colon. Besides, the growth in the assay with HCC-2998 colon was 109%; in the assay with KM12 colon, 107%.
